Measurements published in PubChem BioAssay (EPA / NIEHS).
Activity calls are given as the source filed them. Rule for the calls: active = hit-call score of the fitted dose curve at least 0.9, where 1 is the maximum; inactive = score below 0.9.

How the values were obtained:
[1] = ATG_AP_1_CIS: Attagene CIS-FACTORIAL HepG2 Assay for human Activator Protein 1 (AP-1) (AID 2282931); conditions: HepG2 Attagene cis-factorial AP-1 reporter mRNA; actives raise or lower the signal
Procedure, shortened: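 Multiplexed HepG2 reporter assay, 24 h dosing. mRNA induction detected by RT-PCR plus capillary electrophoresis. Activity fitted in both directions against DMSO.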

[2] = ATG_AP_2_CIS: Attagene CIS-FACTORIAL HepG2 Assay for human Activator Protein 2 (AP-2) (AID 2282932); conditions: HepG2 AP-2 cis-reporter, Attagene transcription factor profiling; actives raise or lower the signal
Procedure, shortened: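 HepG2, transient MRTU transfection, cis-regulated reporters; 24 h compound exposure; RNA isolated, RT-PCR, 6-FAM labelling, HpaI digest, CE fluorescence. DMSO = negative control/baseline, bidirectional fit.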

[3] = ATG_BRE_CIS: Attagene CIS-FACTORIAL HepG2 Assay for human Bone Morphogenetic Protein (BMP) Response Element (BRE) (AID 2282933); conditions: HepG2 BMP response element reporter, Attagene transcription factor profiling; actives raise or lower the signal
Procedure, shortened: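 A HepG2 multiplex reporter system measured inducible reporter mRNA 24 h post-dosing. Detection: RT-PCR, 6-FAM primer extension, HpaI digestion, capillary electrophoresis. Activity fitted bidirectionally relative to DMSO.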

[4] = molecular target: Transcription factor E2F1 (Homo sapiens) (UniProt Q01094); test: ATG_E2F_CIS: Attagene CIS-FACTORIAL HepG2 Assay for human E2F Transcription Factor 1 (AID 2282935); conditions: HepG2 Attagene cis-reporter, E2F reporter RNA transcripts; actives raise or lower the signal
Transcription factor E2F1 (Homo sapiens), sequence (Q01094 whole entry, looked up): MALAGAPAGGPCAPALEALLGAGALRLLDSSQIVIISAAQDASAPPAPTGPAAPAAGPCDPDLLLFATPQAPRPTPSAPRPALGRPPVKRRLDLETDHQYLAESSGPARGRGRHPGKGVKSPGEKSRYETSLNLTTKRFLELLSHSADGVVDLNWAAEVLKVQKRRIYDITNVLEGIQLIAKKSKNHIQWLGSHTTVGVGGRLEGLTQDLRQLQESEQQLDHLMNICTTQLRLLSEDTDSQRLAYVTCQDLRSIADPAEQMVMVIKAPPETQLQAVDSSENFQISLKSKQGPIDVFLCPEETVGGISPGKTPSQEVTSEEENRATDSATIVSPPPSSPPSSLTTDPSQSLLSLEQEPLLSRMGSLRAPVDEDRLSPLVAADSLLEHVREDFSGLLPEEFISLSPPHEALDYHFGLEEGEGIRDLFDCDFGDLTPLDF
Procedure, shortened: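 Cis-element reporter mRNA induction in transiently transfected HepG2, 24 h exposure. Activity fitted in both directions relative to DMSO negative control.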

[5] = ATG_E_Box_CIS: Attagene CIS-FACTORIAL HepG2 Assay for human Enhancer Box (E-box) (AID 2282936); conditions: HepG2 E-box cis-reporter transcription, actives raise or lower the signal
Procedure, shortened: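 Cells: HepG2 (human liver), transient MRTU transfection. Exposure 24 h. RNA → oligo(dT) RT → PCR → 6-FAM label → HpaI → CE. Activity fitted both directions relative to DMSO.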

[6] = ATG_M_61_CIS: Attagene CIS-FACTORIAL HepG2 Assay for M61 Transcription Factor (Internal Marker) (AID 2282937); conditions: HepG2 Attagene CIS-FACTORIAL M61 internal marker reporter; actives raise or lower the signal
Procedure, shortened: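 Endogenous transcription factor activity in HepG2 is read through transiently transfected cis-element reporter units. After 24 h dosing, RNA undergoes reverse transcription, PCR and primer extension with 6-FAM before capillary electrophoresis; DMSO-referenced bidirectional fit.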

[7] = ATG_EGR_CIS: Attagene CIS-FACTORIAL HepG2 Assay for human Early Growth Response 1 (EGR1) (AID 2282938); conditions: HepG2 Attagene CIS-FACTORIAL EGR reporter mRNA; actives raise or lower the signal
Procedure, shortened: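 Activity is taken as induction or loss of reporter mRNA versus DMSO, fitted bidirectionally. Transcripts from cis-regulated reporter units in transiently transfected HepG2 were measured after 24 h by RT-PCR with capillary electrophoresis.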

[8] = ATG_M_19_CIS: Attagene CIS-FACTORIAL HepG2 Assay for M19 Transcription Factor (Internal Marker) (AID 2282939); conditions: HepG2 Attagene CIS-FACTORIAL M19 internal marker reporter; actives raise or lower the signal
Procedure, shortened: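 Chemical-treated HepG2 (24 h) with MRTU constructs; reporter transcripts detected by fluorescent RT-PCR fragment analysis on capillary electrophoresis. Internal background marker, DMSO as baseline.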

[9] = ATG_Ets_CIS: Attagene CIS-FACTORIAL HepG2 Assay for human Erythroblast Transformation Specific (ETS) (AID 2282941); conditions: HepG2 ETS cis-reporter transcription, actives raise or lower the signal
Procedure, shortened: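 Human HepG2 hepatoma cells were transiently transfected with promoter-driven reporter constructs and treated for 24 hours. Reporter transcripts were quantified by RT-PCR with fluorescent primer extension; bidirectional curve fitting used DMSO as reference.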

[10] = molecular target: Hepatocyte nuclear factor 3-beta (Homo sapiens) (UniProt Q9Y261); test: ATG_FoxA2_CIS: Attagene CIS-FACTORIAL HepG2 Assay for human Forkhead box A2 (FOXA2) (AID 2282942); conditions: HepG2 cis-reporter transcription factor activity, 24 h; actives raise or lower the signal
Hepatocyte nuclear factor 3-beta (Homo sapiens), sequence (Q9Y261 whole entry, looked up): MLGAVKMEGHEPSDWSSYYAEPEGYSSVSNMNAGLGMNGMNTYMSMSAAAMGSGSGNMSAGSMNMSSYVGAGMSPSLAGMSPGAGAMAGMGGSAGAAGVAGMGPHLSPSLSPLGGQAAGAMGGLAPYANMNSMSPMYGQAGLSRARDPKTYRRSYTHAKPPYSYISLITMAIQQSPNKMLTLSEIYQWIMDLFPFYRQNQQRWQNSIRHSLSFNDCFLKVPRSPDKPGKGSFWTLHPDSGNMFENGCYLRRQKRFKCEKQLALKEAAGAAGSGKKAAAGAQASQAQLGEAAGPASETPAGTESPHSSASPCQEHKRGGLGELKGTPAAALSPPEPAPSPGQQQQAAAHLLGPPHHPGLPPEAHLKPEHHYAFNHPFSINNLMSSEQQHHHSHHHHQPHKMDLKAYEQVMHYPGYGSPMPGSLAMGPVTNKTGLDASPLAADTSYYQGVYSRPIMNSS
Procedure, shortened: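 Reporter transcript induction is measured by fluorescence after capillary electrophoresis of RT-PCR products from HepG2 cells exposed 24 h. Cis-regulated reporter units report endogenous factor activity; curves fitted both directions against DMSO.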

[11] = ATG_FoxO_CIS: Attagene CIS-FACTORIAL HepG2 Assay for human Forkhead box O (FoxO) (AID 2282943); conditions: HepG2 Attagene cis-reporter, FoxO element, mRNA; actives raise or lower the signal
Procedure, shortened: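 Endogenous transcription factor activity read from multiplexed cis-promoter reporter transcripts in transiently transfected HepG2, 24 h after dosing. Reporter RNA measured via RT-PCR plus capillary electrophoresis of FAM-labeled products; gain or loss relative to DMSO.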

[12] = ATG_GLI_CIS: Attagene CIS-FACTORIAL HepG2 Assay for human Zinc Finger Protein GLI1 (AID 2282945); conditions: HepG2, Attagene cis-factorial reporter mRNA, GLI element; actives raise or lower the signal
Procedure, shortened: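 Bidirectional curve fits relative to DMSO, using reporter mRNA levels from RT-PCR plus capillary electrophoresis. Cells were HepG2 transiently carrying cis-regulated reporter constructs, harvested 24 h after dosing.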

[13] = ATG_GRE_CIS: Attagene CIS-FACTORIAL HepG2 Assay for human Glucocorticoid Response Elements (GRE) (AID 2282947); conditions: HepG2 GRE cis-reporter, Attagene multiplex mRNA; actives raise or lower the signal
Procedure, shortened: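 Transient MRTU transfection of human HepG2 liver cells; cis-regulated reporters report endogenous factors. 24 h dosing → RNA isolation → RT-PCR → 6-FAM primer extension → HpaI cut → CE fragment analysis. Bidirectional fit, DMSO negative control.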

[14] = ATG_ISRE_CIS: Attagene CIS-FACTORIAL HepG2 Assay for human Interferon Regulatory Factor 1 (IRF1) binding to an Interferon-Stimulated Response Element (ISRE) (AID 2282948); conditions: HepG2 ISRE cis-reporter (Attagene), mRNA transcription readout; actives raise or lower the signal
Procedure, shortened: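 Cell-based cis-reporter assay; HepG2; 24 h exposure; reporter mRNA by RT-PCR plus capillary electrophoresis fluorescence; activity in either direction scored relative to DMSO.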

[15] = ATG_M_32_CIS: Attagene CIS-FACTORIAL HepG2 Assay for M32 Transcription Factor (Internal Marker) (AID 2282949); conditions: HepG2 Attagene cis-factorial M32 reporter, mRNA; actives raise or lower the signal;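 note: background control marker of the multiplexed CIS panel rather than a real target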
Procedure, shortened: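 HepG2 cells transiently transfected with multiplexed cis-regulated reporter units, dosed 24 h. Reporter mRNA quantified by RT-PCR, 6-FAM labelling, HpaI digestion and capillary electrophoresis; bidirectional fit vs DMSO.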

[16] = ATG_M_06_CIS: Attagene CIS-FACTORIAL HepG2 Assay for M06 Transcription Factor (Internal Marker) (AID 2282950); conditions: HepG2 Attagene CIS-FACTORIAL M06 internal marker reporter; actives raise or lower the signal
Procedure, shortened: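 Cells (HepG2, transiently carrying cis-driven reporter units) receive chemical for 24 h before RNA isolation. Reporter cDNA is PCR-amplified, FAM-labelled by primer extension, HpaI-digested and sized on a capillary analyser.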

[17] = ATG_GATA_CIS: Attagene CIS-FACTORIAL HepG2 Assay for human GATA Binding Protein (AID 2282944); conditions: HepG2 GATA cis-element reporter, Attagene multiplex mRNA; actives raise or lower the signal
Procedure, shortened: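 Transfected cis-reporter HepG2 cells were treated with chemicals for 24 hours. Total RNA was then converted to cDNA, amplified with reporter-specific primers and analysed by fluorescent capillary electrophoresis, using DMSO-treated wells as baseline.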

[18] = molecular target: Bile acid receptor (Homo sapiens) (UniProt Q96RI1); test: ATG_IR1_CIS: Attagene CIS-FACTORIAL HepG2 Assay for human Nuclear Receptor Subfamily 1 Group H Member 4 (NR1H4), IR1 submotif (AID 2282946); conditions: IR1 reporter transcription, actives raise or lower the signal
Bile acid receptor (Homo sapiens), sequence (Q96RI1 whole entry, looked up, the tested form may be a part): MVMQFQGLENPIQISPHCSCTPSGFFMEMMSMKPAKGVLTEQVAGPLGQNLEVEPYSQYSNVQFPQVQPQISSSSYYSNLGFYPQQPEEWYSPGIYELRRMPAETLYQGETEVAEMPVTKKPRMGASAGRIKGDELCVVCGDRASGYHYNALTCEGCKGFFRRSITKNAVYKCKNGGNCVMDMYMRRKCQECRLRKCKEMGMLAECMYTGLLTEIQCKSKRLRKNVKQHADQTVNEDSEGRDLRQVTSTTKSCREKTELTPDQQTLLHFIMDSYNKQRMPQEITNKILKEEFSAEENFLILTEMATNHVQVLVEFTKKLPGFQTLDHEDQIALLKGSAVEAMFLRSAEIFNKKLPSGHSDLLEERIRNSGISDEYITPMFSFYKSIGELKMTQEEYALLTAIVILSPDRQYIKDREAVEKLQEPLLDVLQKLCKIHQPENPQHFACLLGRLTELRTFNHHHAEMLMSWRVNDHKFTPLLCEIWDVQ
Procedure, shortened: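 Cells (human HepG2) carry transiently transfected cis-promoter reporter transcription units. Compounds are incubated 24 h, total RNA is reverse-transcribed and amplified, and labelled fragments are resolved by capillary electrophoresis. Curves use DMSO as baseline.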

[19] = ATG_ERE_CIS: Attagene CIS-FACTORIAL HepG2 Assay for Estrogen Response Element (ERE) (AID 2282940); conditions: HepG2 ERE cis-reporter, Attagene RNA transcript; actives raise or lower the signal
Procedure, shortened: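 Human liver cells (HepG2) bearing transiently transfected, promoter-regulated reporter units were exposed 24 h. Reporter mRNA induction was detected by capillary electrophoresis of labelled RT-PCR products and fitted bidirectionally to DMSO.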

Measured: AC50

N#CS
not listed: [17] | [18] | [19]
inactive: all other assays above

CN(N=O)C(N)=O
not listed: [19]
inactive: all other assays above

CC(=Cc1ccccc1)[N+](=O)[O-]
active: [1] 19.9 µM | [2] 16.6 µM | [11] 11.1 µM | [17] 16.8 µM | [12] 20.1 µM | [18] 5.55 µM | [14] 7.14 µM
not listed: [4] | [5] | [8] | [15]
inactive: all other assays above

N#Cc1ccc(Cl)cc1
not listed: [18]
inactive: all other assays above

Cc1cccc(C)c1NC(=O)CN1CCCC1=O
not listed: [6]
inactive: all other assays above

O=CCCl
active: [1] 165 µM | [5] 183 µM | [7] 38.4 µM | [11] 26.6 µM | [12] 25.5 µM | [14] 51.9 µM
not listed: [15] | [17] | [18]
inactive: all other assays above

Oc1cc(Cl)c(Cl)cc1Cl
active: [1] 25.9 µM | [3] 26.8 µM | [7] 66.6 µM
not listed: [6] | [13] | [15] | [17] | [18] | [19]
inactive: all other assays above

CCCCCCCCCCCCBr
not listed: [4] | [18]
inactive: all other assays above
